Screening results as filed in PubChem.
ATXN2 expr inh: ATXN2 expression inhibition. 0.72% of 360,000 active. HEK-293 ATXN2-luciferase reporter, luminescence, 24 h. Potency, µM (titrated, usually from 57 µM), inactives show top-dose activity change, negative = inhibition, most hits filed as inhibitors; also: % is scaled to controls: 0 for no effect and ±100 for the full control effect; nearly all actives have a fitted effect of over 55% in size
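qHTS (up to 57 uM final) was run with 24 h compound exposure of reporter cells at 37 °C. Each well was multiplexed: SteadyGlo luminescence measured ATXN2-luciferase expression after a fluorogenic Gly-Phe-AFC viability readout (25 uM final).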
GLP1R inv ag: acts as inverse agonist at human GLP-1 receptor. Potency, µM (titrated, usually from 38.3 µM), without a hit: at the highest dose activity change, negative = inhibition, usual class: inhibitors. AID 624417. 1.6% of 410,000 active. HEK293 GLP-1R CRE-luciferase, luminescence, 24 h; GLP-1R form is constitutively active; also: % is scaled to controls: 0 for no effect and ±100 for the full control effect; nearly all actives have a fitted effect of over 55% in size
Target sequence (P43220 whole entry, looked up): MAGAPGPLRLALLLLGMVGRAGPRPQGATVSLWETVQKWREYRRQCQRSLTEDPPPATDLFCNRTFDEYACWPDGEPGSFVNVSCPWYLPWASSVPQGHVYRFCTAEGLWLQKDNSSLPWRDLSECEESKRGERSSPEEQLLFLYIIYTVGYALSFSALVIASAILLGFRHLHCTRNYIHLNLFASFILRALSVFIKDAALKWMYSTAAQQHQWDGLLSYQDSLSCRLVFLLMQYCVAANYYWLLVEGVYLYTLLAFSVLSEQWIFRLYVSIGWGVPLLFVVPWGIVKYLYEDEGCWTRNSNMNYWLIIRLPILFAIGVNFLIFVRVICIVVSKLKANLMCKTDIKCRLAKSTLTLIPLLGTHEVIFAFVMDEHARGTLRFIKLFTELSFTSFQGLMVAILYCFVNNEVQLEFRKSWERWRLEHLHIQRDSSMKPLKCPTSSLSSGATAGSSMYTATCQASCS
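Using stably transfected HEK293 (constitutively active GLP-1R, cAMP-luciferase reporter), compounds were incubated 24 hr and luciferase measured by luminescence.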
GLP-1R agonist: GLP-1 receptor (human) agonism. HEK293 GLP-1R CRE-luciferase, luminescence, 4-6 h; cells express a hypersensitive GLP-1R form. 0.007% of 380,000 active. P43220. Potency, µM (highest dose often 45.6 µM), without a hit: at the highest dose activation, hits mostly activators; also: % of control where 0% means no effect
ATXN viability: reduces viability in counter-screen for ATXN expression inhibitors; S2 cells (HEK-293 line with an ATXN2-luciferase reporter) viability, CellTiter-Fluor protease fluorescence, 24 h; 0.49% of 400,000 active; Potency, µM (highest dose often 56.7 µM), most hits filed as cytotoxic; also: nearly all actives have a fitted effect of over 40% in size
HepG2 tox: counter-screen for TGF-b inhibitors: cytotoxicity in HepG2 cells; HepG2 CAGA-GFP viability, ATP luminescence, 18 h; Potency, µM (titrated, usually from 46.1 µM), inactives show at the highest dose activity change, negative = cytotoxicity, usual class: cytotoxic; 0.76% of 410,000 active; AID 588856
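HepG2 CAGA-GFP cells (1000/well, DMEM with 1% FBS) received compound, then TGF-beta at 500 pg/mL final, and were incubated 18 hours at 37 degrees C. Viability was read by CellTiter-Glo luminescence. Media-only wells were set as complete cell-killing and DMSO as no toxicity.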
TGFb SMAD3 inh: TGF-b pathway inhibition | HepG2 CAGA-GFP TGF-b/SMAD3 reporter, GFP fluorescence, 18 h; TGF-beta stimulated, 500 pg/mL final | Potency, µM (series often up to 46.1 µM), without a hit: at the highest dose activity, negative = inhibition, most hits filed as inhibitors | 1.2% of 410,000 active; also: % is scaled to controls: 0 for no effect and ±100 for the full control effect; nearly all actives have a fitted effect of over 65% in size
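Using HEPG2 CAGA-GFP reporter cells at 1000 cells/well, we pinned test compounds, stimulated with recombinant TGF-beta (500 pg/mL final) and measured total well GFP after 18 h.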
* hit, by the source's call; i = inactive; ? = inconclusive; · = no result shown; ! = a repeat was not active; [ ] = another dose, or the depositor's remark. A selection: hits, their analogues and other compounds. The true share with any hit is near 3.7%. Calls follow the shape of the dose curve; as a rule, active = well fitted curve in the direction sought with a large enough effect; inconclusive = small, poorly fitted or top-dose-only effect, or another doubt; inactive = no such curve, though single readings can be large; an effect the other way counts as inactive or inconclusive. Potency is read from the fitted curve at half-maximal effect.

SMILES | ATXN2 expr inh | GLP1R inv ag | GLP-1R agonist | ATXN viability | HepG2 tox | TGFb SMAD3 inh
Cc1cc(C)cc(C(=O)N2CCN(Cc3ccc4c(c3)OCO4)CC2)c1 | 6% | ? | 15% | i | 3% | -21%
CC(C)c1ccc(NC(=O)C2(C)Cc3ccccc3C(=O)O2)cc1 (stereo not drawn) | 19% | ? | · | i | -12% | 9%
CCOC(=O)C1=C(CNCCc2ccc(Cl)cc2)NC(=O)NC1c1ccc2c(c1)OCO2 (stereo not drawn) | ? | 6.3µM* | 4% | ? | -39% | ?
COc1ccc(C2C(O)C(c3c[nH]c4ccccc34)=NN2C(=O)CCl)cc1 (stereo not drawn) | 6.3µM* | ? | 1% | 7.9µM* | 4µM* | 2.2µM*
COC(=O)[C@@H]1CCCN1Cc1ccc2c(c1)CN(Cc1nccs1)CCO2 | · | · | · | i | · | ·
O=C1C[C@@H](c2ccccc2Cl)N1S(=O)(=O)c1ccccc1[N+](=O)[O-] | · | · | · | · | 1% | 0%
COc1ccc([C@H]2CC(=O)C=C(c3ccccc3)C2)cc1OC | -26% | 10% | 21% | i | -21% | -12%
CCn1c2ccccc2c2cc(NC(=O)COC(=O)c3ccccc3O)ccc21 | ? | 12% | 7% | i | 1% | -6%
Cn1c(SCC(=O)NCc2ccco2)nnc1-c1ccc(NC(=O)c2ccccc2)cc1 | · | · | · | · | 21% | -26%
CC(C)(C)N=Cc1c(O)ccc2oc3c(c12)CCCC3 | -21% | -13% | 1% | i | 10% | 8%
CCOC(=O)c1ccc(NC(=O)Cn2c(C)nc3c(sc(=S)n3CC)c2=O)cc1 | 3% | -6% | 0% | i | -1% | -10%
CCc1ccc(C(=O)Nc2nc3ccccc3[nH]2)cc1 | 5µM* | ? | -9% | i | -62% | -13%
CSc1ccc(CCNC(=O)C(C)n2c(C)c3cnn(-c4ccccc4)c(=O)c3c2C)cc1 (stereo not drawn) | -20% | ? | · | i | -6% | -11%
O=C(CSc1n[nH]c(-c2ccccc2)n1)Nc1ncccn1 | -8%[11.3 µM] | 24% | 4% | i | 5% | -16%
Cc1cccc(N2C(=O)CS(=O)(=O)C23C(=O)N(Cc2c(F)cccc2Cl)c2ccccc23)c1 (stereo not drawn) | -12% | -9% | 27% | i | -16% | 2%
CC(C)=CCc1cc([C@@H]2CC(=O)c3ccc(O)c(CC=C(C)C)c3O2)ccc1O | ? | 9% | 0% | ? | -68% | 13µM*
COC(=O)c1sccc1S(=O)(=O)N(CC(=O)Nc1ccccc1C)c1ccc(Cl)cc1 | -9% | ? | · | i | -35% | ?
O=C(c1nn(Cc2ccccc2)c(=O)c2ccccc12)N1CCN(C/C=C/c2ccccc2)CC1 | -18% | 7.9µM* | 15% | ? | -1% | -9%
CC(=O)c1ccc(OCC(O)CN(C)CCOc2ccc(Br)cc2)cc1 (stereo not drawn) | ? | 10µM* | 0% | i | -26% | -28%
O=C(N/N=C/c1ccccc1O)NC12CC3CC(CC(C3)C1)C2 | 21% | 10µM* | 21% | i | -128% | 11µM*
CC1CCCN(C(=O)CSc2c3c(nc4cc(Cl)ccc24)CCCC3)C1 (stereo not drawn) | · | -6% | · | · | -31% | ?
C=CS(=O)(=O)N(Cc1ccc(Cl)c(Cl)c1)C[C@@H](O)CO | ? | 6.3µM* | 3% | ? | -3% | -11%
CN(C)CCCNC(=S)Nc1ccc(-c2ccccc2)cc1 | -37% | 11µM* | 0% | i | -6% | -1%
Cc1ccc(NC(=O)CN(C)CC(=O)Nc2ccccc2C#N)cc1 | -12% | -5% | 11% | i | 15% | -8%
Cn1c(=O)oc2cc(S(=O)(=O)N3CCCC(C(=O)NCCc4ccc(Cl)cc4)C3)ccc21 (stereo not drawn) | 3% | -15% | 0% | i | -2% | -15%
SMILES | ATXN2 expr inh | GLP1R inv ag | GLP-1R agonist | ATXN viability | HepG2 tox | TGFb SMAD3 inh
COc1ccc(C(=O)N2c3ccc(C)cc3C(C)(c3ccccc3)CC2(C)C)cc1 (stereo not drawn) | · | 10µM* | · | · | -23% | ?
Cc1ccc(/C=N/Nc2cc(C)nc(N3CCOCC3)n2)cc1 | -12% | 10% | 2% | ? | 3% | 1%
Cc1ccc(C)c(S(=O)(=O)N2CCN(C(=O)CCC(=O)NCc3ccc(Cl)cc3)CC2)c1 | · | ? | 2% | i | -35% | ?
CCOc1ccc(-c2n[nH]c3c2C(c2cccs2)N(c2ccc(Br)cc2)C3=O)cc1 (stereo not drawn) | · | ? | · | · | -61% | 6.3µM*
CC(=O)NCCCc1ccc(C(=O)COC(=O)CNC(=O)c2ccc3ccccc3c2)cc1 | · | · | · | · | 4% | 0%
Cc1ccc2c(CN(C)Cc3ccc(OC(F)F)cc3)cc(=O)oc2c1C | -27% | ? | 25% | i | 13µM* | -29%
Cc1ncc2c(c1CNC(=O)c1cncs1)CCN(C(=O)c1ccsc1)C2 | · | · | · | i | · | ·
O=c1oc2c(O)cccc2cc1-c1nc2ccccc2[nH]1 | 9% | 9% | -1% | · | -34% | 34%
CCOC(=O)[C@H]1[C@H]2COc3ccc(Cl)cc3[C@@H]2N2C(=O)c3cc(Br)ccc3NC(=O)[C@@]12C | -13% | 3.5µM* | -2% | i | -28% | ?
COc1ccc(N2CCN(C(c3ccccc3)c3nnnn3Cc3ccc(F)cc3)CC2)cc1 (stereo not drawn) | -1% | 13µM* | 3% | i | 4% | -25%
Cc1ccc(C)c(-n2cc(CNCCCn3cccn3)c(-c3ccccc3)n2)c1 | ? | 11µM* | 0% | ? | -50% | -28%
CCN1CCN(Cc2ccc(NC(=O)c3cc(NC(=O)c4cncc(-c5cccs5)c4)cc(OC)c3)cc2C(F)(F)F)CC1 | 25µM*! | ? | 3% | 35µM* | 14µM*! | 14µM*
O=C(NCCN1Cc2ccccc2OC(c2ccsc2)C1)c1ccc2[nH]ccc2c1 (stereo not drawn) | · | · | · | i | · | ·
COc1ccc(C)cc1Nc1nc(N)c2ccccc2n1 | 0% | ? | -2% | i | -17% | 1%
CCCOc1cccc(-c2cc(C(=O)N/N=C/c3ccccn3)c3ccccc3n2)c1 | 7.1µM* | ? | 3% | ? | -2% | ?
CCCCn1c(NCc2ccccc2O)nc2ccccc21 | -12% | ? | 11% | ? | -9% | -16%
CCCCNC(=O)c1c(CSc2ccccc2)noc1C(=O)NCc1ccccc1 | 2% | 10µM* | -2% | i | -17% | -18%
O=C(NCc1nc2ccccc2n1Cc1ccccc1Cl)c1ccccc1 | · | ? | · | · | -21% | ?
Cc1c2ccncc2cc2c1[nH]c1ccccc12 | ? | ? | -3% | ? | -32% | ?
O=C(NCc1ccccc1)c1onc(CSc2ccccc2)c1C(=O)NCc1ccccc1 | 7% | ? | 10% | i | 6% | 23%
COc1cccc(C(=O)NCCc2csc3nc(-c4ccccc4F)nn23)c1OC | -5% | -4% | · | i | -22% | -8%
Cc1nc(N/N=C/c2ccc(O)cc2)c2cnn(-c3ccccc3)c2n1 | -14% | ? | -1% | ? | 16µM* | -12%
c1ccc(Cc2nnc(SCc3nc(-c4cccs4)no3)n2-c2ccccc2)cc1 | -35% | ? | · | ? | -24% | ?
